Reference: PubChem BioAssay (EPA / NIEHS)
Active and inactive are the calls of the source. The calls were made as follows: active = hit-call score of the fitted dose curve at least 0.9, where 1 is the maximum; inactive = score below 0.9.

Assays:
Details in all cases: mRNA level, 48 h; actives raise or lower the signal
CYP2E1 (gene 1571) = assay: LTEA_HepaRG_CYP2E1: Life Technologies and Expression Analysis (LTEA) Assay for CYP2E1 using HepaRG (AID 2283485)
Outline: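 CYP2E1 transcript measured by Fluidigm qRT-PCR against three housekeeping genes in human HepaRG cells treated 48 h (top 100 uM, half-log steps, 0.5% DMSO vehicle). Gain or loss fitted relative to DMSO baseline.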

CYP4A11 (gene 1579) = assay: LTEA_HepaRG_CYP4A11: Life Technologies and Expression Analysis (LTEA) Assay for CYP4A11 using HepaRG (AID 2283486)
Outline: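 HepaRG, 48 h chem exposure, 8 conc (100 uM top, half-log), 0.5% DMSO vehicle; qRT-PCR readout, housekeeping-gene normalized; bidirectional curve fit vs DMSO baseline.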

[1] = read-out: Cytochrome P450 3A4 (Homo sapiens) (UniProt P08684); assay: LTEA_HepaRG_CYP3A4: Life Technologies and Expression Analysis (LTEA) Assay for CYP3A4 using HepaRG (AID 2283487)
Outline: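 Differentiated HepaRG cells, plated 48 h, then dosed 48 h in serum-free induction medium with 0.5% DMSO, 8 half-log concentrations up to 100 uM, duplicate. CYP3A4 mRNA by qRT-PCR, normalized to ACTB/GAPDH/POLR2A; bidirectional fit versus DMSO.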

[2] = read-out: Pro-epidermal growth factor (Homo sapiens) (UniProt P01133); assay: LTEA_HepaRG_EGF: Life Technologies and Expression Analysis (LTEA) Assay for Epidermal growth factor (EGF) using HepaRG (AID 2283489)
Outline: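 HepaRG, 48 h dosing, 100 uM top, half-log x8, 0.5% DMSO. Readout: TaqMan qRT-PCR (Fluidigm array), housekeeping-normalized. Gain or loss of signal fit vs DMSO.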

[3] = read-out: Early growth response protein 1 (EGR1) transcription factor, EGR1 (gene 1958); assay: LTEA_HepaRG_EGR1: Life Technologies and Expression Analysis (LTEA) Assay for Early growth response protein 1 (EGR1) transcription factor using HepaRG (AID 2283490)
Outline: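 EGR1 expression change in human HepaRG after 48 h chemical exposure, assessed by housekeeping-normalized qRT-PCR; concentration-response up to 100 uM, fitted in both directions against DMSO controls.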

[4] = read-out: Cytochrome P450 3A7 (Homo sapiens) (UniProt P24462); assay: LTEA_HepaRG_CYP3A7: Life Technologies and Expression Analysis (LTEA) Assay for CYP3A7 using HepaRG (AID 2283492)
Outline: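 Human HepaRG liver cells, 48 h post-plating, switched to serum-free induction medium and exposed in duplicate for 48 h. Dosing: 100 uM top, half-log dilutions, 8 points, 0.5% DMSO vehicle. Read-out: CYP3A7 mRNA, gain or loss fitted against DMSO baseline.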

CYP3A5 (gene 1577) = assay: LTEA_HepaRG_CYP3A5: Life Technologies and Expression Analysis (LTEA) Assay for CYP3A5 using HepaRG (AID 2283493)
Outline: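 mRNA levels were quantified by qRT-PCR on Fluidigm arrays and normalized to three housekeeping genes. Differentiated HepaRG cells received 48 h exposure (top 100 uM, half-log steps, 0.5% DMSO vehicle, duplicate); bidirectional fitting versus DMSO.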

[5] = read-out: Cytochrome P450 7A1 (Homo sapiens) (UniProt P22680); assay: LTEA_HepaRG_CYP7A1: Life Technologies and Expression Analysis (LTEA) Assay for Cytochrome P450 7A1 (CYP7A1) using HepaRG (AID 2283496)
Outline: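 HepaRG, 48 h exposure, 8-pt half-log series from 100 uM, 0.5% DMSO vehicle, duplicates. Readout: TaqMan qRT-PCR mRNA vs three housekeeping genes; bidirectional curve fit against DMSO baseline.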

[6] = read-out: Glutathione S-Transferase (GSTA2), GSTA2 (gene 2939); assay: LTEA_HepaRG_GSTA2: Life Technologies and Expression Analysis (LTEA) Assay for Glutathione S-Transferase (GSTA2) using HepaRG (AID 2283497)
Outline: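 Oxidative-stress marker GSTA2 is quantified by TaqMan qRT-PCR in HepaRG cultures treated 48 h across an eight-point range to 100 uM. Expression is normalized to endogenous controls and compared with 0.5% DMSO vehicle.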

[7] = read-out: Glutamate-cysteine ligase catalytic (GCLC), GCLC (gene 2729); assay: LTEA_HepaRG_GCLC: Life Technologies and Expression Analysis (LTEA) Assay for Glutamate-cysteine ligase catalytic (GCLC) using HepaRG (AID 2283498)
Outline: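 Oxidative-stress marker GCLC is measured as mRNA change in human HepaRG liver cells after 48 h chemical treatment in 0.5% DMSO, eight concentrations from 100 uM. Activity is fitted bidirectionally against vehicle.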

[8] = read-out: growth arrest and DNA damage 45 (GADD45G), GADD45G (gene 10912); assay: LTEA_HepaRG_GADD45G: Life Technologies and Expression Analysis (LTEA) Assay for growth arrest and DNA damage 45 (GADD45G) using HepaRG (AID 2283499)
Outline: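 Gain or loss of GADD45G mRNA, quantified by TaqMan qRT-PCR against three housekeeping genes, is fitted in both directions relative to 0.5% DMSO. Human HepaRG cultures receive test chemical for 48 h at up to 100 uM.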

[9] = read-out: Glutamate-cysteine ligase regulatory (GCLM), GCLM (gene 2730); assay: LTEA_HepaRG_GCLM: Life Technologies and Expression Analysis (LTEA) Assay for Glutamate-cysteine ligase regulatory (GCLM) using HepaRG (AID 2283500)
Outline: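 GCLM expression quantified by qRT-PCR, normalized to three housekeeping genes, after 48 h chemical treatment of HepaRG cells in duplicate at 8 concentrations (top 100 uM, half-log steps, 0.5% DMSO). Changes fitted both directions against vehicle.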

[10] = read-out: Glutathione S-transferase M3 (GSTM3), GSTM3 (gene 2947); assay: LTEA_HepaRG_GSTM3: Life Technologies and Expression Analysis (LTEA) Assay for Glutathione S-transferase M3 (GSTM3) using HepaRG (AID 2283501)
Outline: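 HepaRG, plated 48 h, then serum-free induction medium; test chemical 48 h, duplicate; 100 uM top, half-log x8, 0.5% DMSO. Read-out: GSTM3 mRNA (TaqMan qRT-PCR, Fluidigm array). Bidirectional fit vs DMSO.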

[11] = read-out: Heat shock 70 kDa protein 1 (HSPA1A), gene 3303; assay: LTEA_HepaRG_HSPA1A: Life Technologies and Expression Analysis (LTEA) Assay for Heat shock 70 kDa protein 1 (HSPA1A) using HepaRG (AID 2283502)
Outline: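 HSPA1A expression measured by qRT-PCR with ACTB/GAPDH/POLR2A normalization; curves fitted in both directions relative to DMSO vehicle. Exposure: 48 h in HepaRG cells, duplicate 8-point half-log series from 100 uM, 0.5% DMSO, serum-free induction medium.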

[12] = read-out: Hypoxia-inducible factor 1-alpha (Homo sapiens) (UniProt Q16665); assay: LTEA_HepaRG_HIF1A: Life Technologies and Expression Analysis (LTEA) Assay for Hypoxia-inducible factor 1 (HIF1A) Trancription factor using HepaRG (AID 2283503)
Outline: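 HIF1A transcript level read by qRT-PCR (ACTB, GAPDH, POLR2A normalization) after 48 h chemical exposure of HepaRG cultures. Eight half-log concentrations, top 100 uM, 0.5% DMSO vehicle, duplicates; bidirectional curve fit against DMSO baseline.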

[13] = read-out: 3-Hydroxy-3-Methylglutaryl-CoA Synthase 2 (HMGCS2), HMGCS2 (gene 3158); assay: LTEA_HepaRG_HMGCS2: Life Technologies and Expression Analysis (LTEA) Assay for 3-Hydroxy-3-Methylglutaryl-CoA Synthase 2 (HMGCS2) using HepaRG (AID 2283504)
Outline: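 HepaRG, plated 48 h then switched to serum-free induction media; cmpd 8-pt, max 100 uM, 1/2-log, 0.5% DMSO, n=2, 48 h. HMGCS2 mRNA by Fluidigm TaqMan qRT-PCR, ACTB/GAPDH/POLR2A norm; bidirectional fit vs DMSO.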

HGF (gene 3082) = assay: LTEA_HepaRG_HGF: Life Technologies and Expression Analysis (LTEA) Assay for Hepatocyte Growth Facto (HGF) using HepaRG (AID 2283505)
Outline: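 Read-out is HGF transcript level by qRT-PCR, normalized to three housekeeping genes, fitted bidirectionally against 0.5% DMSO vehicle. Human HepaRG cells received test chemicals for 48 h at up to 100 uM.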

[14] = read-out: Insulin Like Growth Factor 1 (IGF1), IGF1 (gene 3479); assay: LTEA_HepaRG_IGF1: Life Technologies and Expression Analysis (LTEA) Assay for Insulin Like Growth Factor 1 (IGF1) using HepaRG (AID 2283506)
Outline: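 Expression measured by TaqMan qRT-PCR on a Fluidigm array, with three housekeeping genes for normalisation, after 48 h treatment of HepaRG cells. Top concentration 100 uM with half-log steps, 0.5% DMSO vehicle, bidirectional fit.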

[15] = read-out: Intercellular Adhesion Molecule 1 (ICAM1), ICAM1 (gene 3383); assay: LTEA_HepaRG_ICAM1: Life Technologies and Expression Analysis (LTEA) Assay for Intercellular Adhesion Molecule 1 (ICAM1) using HepaRG (AID 2283507)
Outline: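 Readout is qRT-PCR mRNA level, normalized to three housekeeping genes and fitted bidirectionally against 0.5% DMSO vehicle. Human HepaRG cultures received compound for 48 h, top concentration 100 uM with half-log dilutions.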

[16] = read-out: Insulin-like growth factor-binding protein 1 (IGFBP1), IGFBP1 (gene 3484); assay: LTEA_HepaRG_IGFBP1: Life Technologies and Expression Analysis (LTEA) Assay for Insulin-like growth factor-binding protein 1 (IGFBP1) using HepaRG (AID 2283508)
Outline: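 Thawed HepaRG cells are plated for 48 h, switched to serum-free induction medium, then dosed in duplicate for another 48 h (100 uM top, half-log steps). Lysates in RLT go to qRT-PCR, and gain or loss of signal is fitted relative to vehicle.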

Measured: AC50

Cytochrome P450 3A7 (Homo sapiens), sequence (P24462 whole entry, looked up): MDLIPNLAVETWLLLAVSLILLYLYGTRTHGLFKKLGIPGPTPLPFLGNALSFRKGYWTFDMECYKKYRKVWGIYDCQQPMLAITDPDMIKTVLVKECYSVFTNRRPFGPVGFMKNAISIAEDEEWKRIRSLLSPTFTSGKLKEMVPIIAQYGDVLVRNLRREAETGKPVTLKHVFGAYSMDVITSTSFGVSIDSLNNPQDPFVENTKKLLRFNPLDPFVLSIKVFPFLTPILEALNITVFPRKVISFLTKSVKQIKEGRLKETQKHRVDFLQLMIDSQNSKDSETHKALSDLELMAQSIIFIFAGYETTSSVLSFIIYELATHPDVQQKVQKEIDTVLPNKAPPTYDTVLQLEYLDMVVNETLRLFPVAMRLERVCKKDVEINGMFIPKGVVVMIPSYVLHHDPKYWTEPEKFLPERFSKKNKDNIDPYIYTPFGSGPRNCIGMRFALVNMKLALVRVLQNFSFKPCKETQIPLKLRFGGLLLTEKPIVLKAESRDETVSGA
Hypoxia-inducible factor 1-alpha (Homo sapiens), sequence (Q16665 whole entry, looked up): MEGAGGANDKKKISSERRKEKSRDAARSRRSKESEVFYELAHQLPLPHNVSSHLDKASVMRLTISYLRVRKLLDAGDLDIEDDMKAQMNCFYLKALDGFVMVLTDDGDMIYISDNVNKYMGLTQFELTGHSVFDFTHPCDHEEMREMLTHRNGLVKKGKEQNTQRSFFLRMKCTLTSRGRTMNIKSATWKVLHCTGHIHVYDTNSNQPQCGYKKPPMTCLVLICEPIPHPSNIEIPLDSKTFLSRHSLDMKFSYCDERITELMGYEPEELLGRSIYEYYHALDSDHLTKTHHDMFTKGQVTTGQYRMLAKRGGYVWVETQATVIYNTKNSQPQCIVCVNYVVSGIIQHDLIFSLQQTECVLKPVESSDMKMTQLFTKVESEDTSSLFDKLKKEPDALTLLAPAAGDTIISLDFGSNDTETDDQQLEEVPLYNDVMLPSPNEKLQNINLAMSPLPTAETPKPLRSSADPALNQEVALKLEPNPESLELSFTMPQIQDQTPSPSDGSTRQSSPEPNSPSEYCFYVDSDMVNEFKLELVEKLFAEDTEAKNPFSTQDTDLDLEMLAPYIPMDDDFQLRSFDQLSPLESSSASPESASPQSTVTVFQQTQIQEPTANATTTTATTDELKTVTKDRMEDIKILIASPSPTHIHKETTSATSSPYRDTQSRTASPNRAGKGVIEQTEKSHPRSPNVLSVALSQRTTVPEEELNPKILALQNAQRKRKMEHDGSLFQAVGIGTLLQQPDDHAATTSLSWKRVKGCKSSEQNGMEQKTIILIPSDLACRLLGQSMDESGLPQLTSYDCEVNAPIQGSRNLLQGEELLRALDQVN
Cytochrome P450 3A4 (Homo sapiens), sequence (P08684 whole entry, looked up): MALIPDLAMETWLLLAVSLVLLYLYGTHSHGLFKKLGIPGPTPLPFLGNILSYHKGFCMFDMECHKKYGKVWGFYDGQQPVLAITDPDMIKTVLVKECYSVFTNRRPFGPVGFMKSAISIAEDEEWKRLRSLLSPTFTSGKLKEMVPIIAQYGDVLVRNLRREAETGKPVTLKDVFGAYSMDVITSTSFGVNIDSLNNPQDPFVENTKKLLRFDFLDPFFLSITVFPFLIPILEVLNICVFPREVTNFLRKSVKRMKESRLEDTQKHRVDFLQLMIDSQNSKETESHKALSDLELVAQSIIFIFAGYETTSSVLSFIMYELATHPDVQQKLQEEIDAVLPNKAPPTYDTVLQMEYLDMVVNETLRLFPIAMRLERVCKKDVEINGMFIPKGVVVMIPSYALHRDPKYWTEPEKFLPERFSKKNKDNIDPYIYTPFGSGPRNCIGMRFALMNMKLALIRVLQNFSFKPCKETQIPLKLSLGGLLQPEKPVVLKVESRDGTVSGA

O=C1C2(Cl)C3(Cl)C4(Cl)C(Cl)(Cl)C5(Cl)C3(Cl)C1(Cl)C5(Cl)C24Cl (stereo not given)
inactive: [1] | [2] | [4] | [10] | HGF (gene 3082)
active: CYP2E1 (gene 1571) 13.2 µM | CYP4A11 (gene 1579) 22.8 µM | [3] 95.5 µM | CYP3A5 (gene 1577) 92.4 µM | [5] 20.6 µM | [6] 22.9 µM | [7] 93.3 µM | [8] 59 µM | [9] 88.5 µM | [11] 91.9 µM | [12] 92.5 µM | [13] 24.2 µM | [14] 23.8 µM | [15] 91.4 µM | [16] 84 µM

Oc1cccc2cccnc12
not listed: [12]
inactive: all other assays above

O=C(O)C(F)(F)C(F)(F)C(F)(F)C(F)(F)C(F)(F)C(F)(F)C(F)(F)C(F)(F)C(F)(F)C(F)(F)F
active: CYP2E1 (gene 1571) 57 µM | CYP4A11 (gene 1579) 21.5 µM | CYP3A5 (gene 1577) 21.4 µM | [5] 46.5 µM | [6] 47.8 µM
inactive: all other assays above

C=C(C)C(=O)[O][Sn]([CH2]CCC)([CH2]CCC)[CH2]CCC
active: CYP4A11 (gene 1579) 1.49 µM | [1] 2.52 µM | [4] 2.71 µM | CYP3A5 (gene 1577) 4.68 µM | [7] 4.01 µM | [8] 1.21 µM | [9] 88.7 µM | [11] 89.6 µM | [12] 5.19 µM | [13] 2.69 µM | HGF (gene 3082) 72 µM | [14] 1.2 µM | [15] 2.12 µM | [16] 2.66 µM
inactive: CYP2E1 (gene 1571) | [3] | [6] | [10]

CCC(C)(C)c1ccc(O)c(C(C)(C)CC)c1
inactive: all assays above

CCC(=O)C(CC(C)N(C)C)(c1ccccc1)c1ccccc1 (stereo not given)
active: CYP2E1 (gene 1571) 36.2 µM | [10] 36.2 µM | [13] 36.2 µM
not listed: [1] | [4]
inactive: all other assays above
